# “And” between values parts separate entries of the source, which are not always exact repeats. Identical values can stand only once. Results filed as inconclusive are left out. Values without a mark were called inactive. The source made the active and inactive calls. The call rests on the fitted dose curve; in most records, active means well fitted cell-killing curve with a large enough effect in the repeat runs; inconclusive means weak or mixed curves; inactive means flat fitted curve, though single readings scatter.
# Experiment: qHTS RealTime-Glo MT Cell Viability Assay in HepG2 cells - 8 hour (AID 1224873); further: nearly all actives have a fitted effect of over 55% in size
# Conditions: RealTime-Glo luminescence; series mostly up to 76.8 µM; viability change, negative = cytotoxic: at the top concentration
# Source text: National Center for Advancing Translational Sciences [NCATS]
# NIH Chemical Genomics Center [NCGC]
# U.S. Environmental Protection Agency [EPA]
# National Institutes of Environmental Health Sciences [NIEHS]
# National Toxicology Program [NTP]
# U.S. Food and Drug Administration [FDA]
# Measure of cell viability is critical in the cell-base assay. Analysis of cell viability is necessary for the characterization of cell responses to cytotoxic drugs and environmental stress. A RealTime-Glo MT Cell Viability Assay to monitor cell viability in real time of continues cell culture during 40 hours of compound treatment was used to screen Tox21 10K library compounds in HepG2 cells. The RealTime-Glo MT Cell Viability Assay is a nonlytic, homogeneous, bioluminescent method to measure cell viability in real time using a simple, plate-based method. The assay involves adding NanoLuc luciferase and a cell-permeant prosubstrate to cells in culture. Viable cells reduce the proprietary prosubstrate to generate a substrate for NanoLuc luciferase. This substrate diffuses from cells into the surrounding culture medium, where it is rapidly used by the NanoLuc Enzyme to produce a luminescent signal. The signal correlates with the number of viable cells, making the assay well suited for cytotoxicity studies.
# Tox21 Assay Protocol Summary:
# The mixture of HepG2 cell suspension and reagents were dispensed at 600cells/6 ul/well in 1536-well tissue culture treated black solid bottom plates using a Multidrop dispenser. After the assay plates were incubated at a 37 C/5% CO2 incubator for 5 hours, 23 nL of compounds dissolved in DMSO, positive and negative controls was transferred to the assay plate by a pintool work station. The plates were incubated at 37 C for 40 hours. The luminescence intensity were measured at 0h, 8h, 16h, 24h, 32h and 40h time points using ViewLux plate reader during compound treatment.
# On the % scale 0 is the no-effect control and ±100 the full control effect; potency means the concentration at half of the fitted maximal effect.
Structure (SMILES),"viability change, negative = cytotoxic",Potency
COc1ccccc1N1CCNCC1,6.9% [at 35.3 µM],
CC[N+]1(C)CCCC(OC(=O)C(O)(c2ccccc2)c2ccccc2)C1 (stereo not given),4.81% [at 35.3 µM],
CON(C)C(=O)Nc1ccc(Cl)cc1,-2.05%,
Cc1ccc2c(C)cccc2c1,0.807%,
O=C1CC[C@@]2(O)[C@H]3Cc4ccc(O)c5c4[C@@]2(CCN3CC2CC2)[C@H]1O5,2.16% [at 35.3 µM],
CCCCCl,-2.52%,
O=C=NC1CCCCC1,0.7%,
O=C(O)COc1cc(Cl)c(Cl)cc1Cl,,inactive
CCc1ccccc1N,8.49%,
C[N+](C)(C)CCOC(=O)C(O)(c1ccccc1)c1ccccc1,5.5% [at 35.3 µM],
CC(Cc1ccccc1)NCc1ccccc1Cl (stereo not given),4.32% [at 35.3 µM],
Cc1ccc(N)c(C)c1,,inactive
CCCSP(=S)(OCC)Oc1ccc(SC)cc1 (stereo not given),-13.6%,
C[CH2][Hg][S]c1ccccc1C(=O)O,,3.47 µM (active) and 2.13 µM (active)
CCCCCCCCCCCCN=C(N)N,-3.99% [at 2.72 µM],
OCC1CO1 (stereo not given),,inactive
CC(CC(C(N)=O)(c1ccccc1)c1ccccc1)N(C)C (stereo not given),4.78% [at 35.3 µM],
CCCCCBr,0.135%,
CCCCC1C(=O)NC(=O)N(C2CCCCC2)C1=O (stereo not given),0.645% [at 35.3 µM],
C[C@H]1[C@@H]2Cc3ccc(O)cc3[C@@]1(C)CCN2C,-2.4% [at 200 µM],

Structure (SMILES),"viability change, negative = cytotoxic",Potency
CCC(=O)O[C@@H]1C=C2CCC3C(CCC4(C)C3CC[C@@H]4OC(=O)CC)C2CC1 (stereo not given in full),0.347% [at 35.3 µM],
CCOP(=O)(SC(C)CC)N1CCSC1=O (stereo not given),1.88%,
COCc1cnc(C2=NC(C)(C(C)C)C(=O)N2)c(C(=O)O)c1 (stereo not given),2.57%,
CCCN(CCC)C(=O)Cc1c(-c2ccc(Cl)cc2)nc2ccc(Cl)cn12,-15.3% [at 35.3 µM],
C=CC(C)(CCC=C(C)C)OC(=O)c1ccccc1N (stereo not given),-1.54%,
C[C@]12C=CC3=C4CCC(=O)C=C4CC[C@H]3[C@@H]1CC[C@@H]2O,,inactive
CCOC(=O)NC(O)C(Cl)(Cl)Cl (stereo not given),0.143% [at 35.3 µM],
C=CCSSCC=C,-1%,
CC(C)(c1ccccc1)c1cc(-n2nc3ccccc3n2)c(O)c(C(C)(C)c2ccccc2)c1,1.12% [at 35.3 µM],
CCCCNC(=O)OCC#CI,,15.4 µM (active) and 12.3 µM (active)
O=C(O)CCCOc1ccc(Cl)cc1Cl,,inactive
C[Si](Cn1cncn1)(c1ccc(F)cc1)c1ccc(F)cc1,-16.4%,
CN1C(=O)CN=C(c2ccccc2)c2cc([N+](=O)[O-])ccc21,-0.671% [at 35.3 µM],
CN1CC[C@]23c4c5ccc(O)c4O[C@H]2[C@@H](O)C=C[C@H]3[C@H]1C5,-3.97%,
Nc1c(Br)cc(Br)c2c1C(=O)c1ccccc1C2=O,-13.9% [at 15.8 µM],
CN1C[C@H](C(=O)N[C@]2(C)O[C@@]3(O)[C@@H]4CCCN4C(=O)[C@H](Cc4ccccc4)N3C2=O)C=C2c3cccc4[nH]cc(c34)C[C@H]21,,13.9 µM (active) and 12.8 µM (active)
OC[P+](CO)(CO)CO,,inactive
C[N+]1(CCC(C(N)=O)(c2ccccc2)c2ccccc2)CCCCC1,0.691% [at 35.3 µM],
COc1ccc(C(O)(c2cncnc2)C2CC2)cc1 (stereo not given),7.12%,
CC1(C)[C@H](C(=O)O[C@H](C#N)c2cccc(Oc3ccccc3)c2)[C@@H]1C=C(Br)Br,-9.12%,

# Source: PubChem BioAssay (Tox21)
